In PubChem BioAssay AID1456 (Vanderbilt High Throughput Screening Facility, 2008) one finds B-score of Tl+ flux slope (higher = more flux/activation; lower = inhibition) data, which are given here for 49 molecules.

Among all 190,000 compounds or so, about 4,100 (2.2%) were called active. The sample holds actives, similar compounds and a random draw of the others, so the mix is not that of the screen. Values without a mark were called inactive.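 Rule for the calls: active = thallium flux slope and its plate-corrected score both differing from the plate sample mean at a set confidence after two filtering rounds, in either direction; inactive = the rest.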

In the assay the target is Solute carrier family 12 member 5 (Homo sapiens) (UniProt Q9H2X9). Description: modulation of human KCC2 ion transport – cell-based, HEK293 KCC2, FluoZin-2 fluorescence, MLSMR, primary screen (AID 1456).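 Note: slope of fluorescence scaled to starting intensity during 10 to 20 s after thallium.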 Particulars: KCC2 cells, thallium flux FluoZin-2 fluorescence; at 10 µM.
Solute carrier family 12 member 5 (Homo sapiens), sequence (Q9H2X9 whole entry, looked up): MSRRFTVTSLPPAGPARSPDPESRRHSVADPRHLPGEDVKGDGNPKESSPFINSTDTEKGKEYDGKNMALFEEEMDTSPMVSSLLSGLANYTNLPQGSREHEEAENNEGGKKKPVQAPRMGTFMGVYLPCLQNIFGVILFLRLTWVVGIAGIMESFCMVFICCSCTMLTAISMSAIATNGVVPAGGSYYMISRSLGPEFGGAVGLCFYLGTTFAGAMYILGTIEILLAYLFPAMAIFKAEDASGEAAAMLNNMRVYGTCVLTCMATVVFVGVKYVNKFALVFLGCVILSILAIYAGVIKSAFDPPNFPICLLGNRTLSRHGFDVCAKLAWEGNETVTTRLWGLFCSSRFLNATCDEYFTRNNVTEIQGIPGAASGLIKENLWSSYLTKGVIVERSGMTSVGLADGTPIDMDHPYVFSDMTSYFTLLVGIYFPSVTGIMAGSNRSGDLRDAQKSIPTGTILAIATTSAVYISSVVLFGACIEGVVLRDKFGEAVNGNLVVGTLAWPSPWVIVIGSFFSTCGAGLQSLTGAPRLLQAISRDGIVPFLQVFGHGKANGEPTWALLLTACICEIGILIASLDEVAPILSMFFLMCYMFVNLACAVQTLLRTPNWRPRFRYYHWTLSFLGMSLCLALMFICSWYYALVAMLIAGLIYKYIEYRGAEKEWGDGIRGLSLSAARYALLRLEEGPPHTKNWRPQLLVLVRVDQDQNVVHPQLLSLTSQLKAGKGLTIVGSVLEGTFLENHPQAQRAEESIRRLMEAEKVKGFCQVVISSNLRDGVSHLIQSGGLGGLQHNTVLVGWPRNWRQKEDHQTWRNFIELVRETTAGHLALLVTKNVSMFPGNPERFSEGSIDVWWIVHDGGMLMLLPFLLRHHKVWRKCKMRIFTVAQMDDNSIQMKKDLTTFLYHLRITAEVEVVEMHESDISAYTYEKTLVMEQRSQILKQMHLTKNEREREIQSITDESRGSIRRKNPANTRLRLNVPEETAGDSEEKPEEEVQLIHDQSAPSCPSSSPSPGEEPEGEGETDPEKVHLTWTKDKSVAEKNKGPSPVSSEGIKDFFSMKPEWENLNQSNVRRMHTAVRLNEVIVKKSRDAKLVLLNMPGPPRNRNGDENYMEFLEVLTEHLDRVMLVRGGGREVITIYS
In the case of `CC1(C)Cc2ccccc2-c2nnc(-c3cccc(O)c3)n21`, the B-score of Tl+ flux slope (higher = more flux/activation; lower = inhibition) was -0.616.

Regarding `CCCOC(=O)CC1C(=O)NCCN1Cc1ccc(F)cc1` (centres undefined), the B-score of Tl+ flux slope (higher = more flux/activation; lower = inhibition) is -4.12 (active).

For the molecule `O=C1CCCC(O)=C1N=Nc1ccc(S(=O)(=O)N2CCOCC2)cc1`, the B-score of Tl+ flux slope (higher = more flux/activation; lower = inhibition) was -0.62.

With `CSc1ncnc2sc(C)c(C)c12`, the B-score of Tl+ flux slope (higher = more flux/activation; lower = inhibition) is 8.38 (active).

Take `COC(=O)c1cc(S(=O)(=O)N2CCC(C(N)=O)CC2)oc1C`: the B-score of Tl+ flux slope (higher = more flux/activation; lower = inhibition) is 0.506.

Turning to `Cc1ccc(Cn2c(SCC(=O)N/N=C/c3ccccc3OCC(=O)O)nc3ccccc32)cc1`, the B-score of Tl+ flux slope (higher = more flux/activation; lower = inhibition) is 1.95.

For the molecule `Cc1ccc(OCc2n[nH]c(=S)n2-c2ccc(C)cc2)cc1`, the B-score of Tl+ flux slope (higher = more flux/activation; lower = inhibition) was 13.5 (active).

Take `Cc1ccc(NC(=S)NC2CCCC2)cc1`: the B-score of Tl+ flux slope (higher = more flux/activation; lower = inhibition) was -0.0505.

Regarding `O=C(CNC(=O)c1ccco1)OCC(=O)c1ccccc1`, the B-score of Tl+ flux slope (higher = more flux/activation; lower = inhibition) is 7.3 (active).

As to `NS(=O)(=O)c1ccc(CNC(=O)c2cnccn2)cc1`, the B-score of Tl+ flux slope (higher = more flux/activation; lower = inhibition) is 1.11.

With `O=C(NNc1cc(Cl)cc(Cl)c1)c1c(F)cccc1Cl`, the B-score of Tl+ flux slope (higher = more flux/activation; lower = inhibition) was -0.755.

On to `COc1ccc(OC)c(S(=O)(=O)Nc2ccccc2F)c1`, for which the B-score of Tl+ flux slope (higher = more flux/activation; lower = inhibition) was 1.79.

Consider `OCCCNc1nccc(-c2cc(Nc3cccc(Cl)c3)ncn2)n1`, for which the B-score of Tl+ flux slope (higher = more flux/activation; lower = inhibition) is -0.723.

For `Cc1ccc(C(=O)NC(=S)NCc2cccnc2)cc1`, the B-score of Tl+ flux slope (higher = more flux/activation; lower = inhibition) was 1.21.

As to `Cc1ccc(F)cc1NC(=O)N1CCCN(c2ccc(C(F)(F)F)cn2)CC1`, the B-score of Tl+ flux slope (higher = more flux/activation; lower = inhibition) is 0.46.

For the molecule `O=C(Oc1c(-c2ccco2)oc2ccccc2c1=O)c1cccnc1`, the B-score of Tl+ flux slope (higher = more flux/activation; lower = inhibition) is 40.4 (active).

As to `CC(C)c1nc(SCC(=O)NC(=O)NC(C)(C)C)n[nH]1`, the B-score of Tl+ flux slope (higher = more flux/activation; lower = inhibition) was -0.671.

Consider `COC(=O)c1sccc1NC(=O)c1cc(OC)c(OC)c(OC)c1`, for which the B-score of Tl+ flux slope (higher = more flux/activation; lower = inhibition) is -5.91 (active).

`Cc1cc(C(=O)NNC(=S)NC(C)c2ccccc2)cs1` (centres undefined): the B-score of Tl+ flux slope (higher = more flux/activation; lower = inhibition) was -1.17.

`Cc1ccc(CN2CCN(Cc3ccc4ncccc4c3)CC2CCO)cc1` (centres undefined): the B-score of Tl+ flux slope (higher = more flux/activation; lower = inhibition) was -0.182.

As for `O=C(NCc1ccco1)C1CCCN1S(=O)(=O)c1ccccc1C(F)(F)F` (centres undefined), the B-score of Tl+ flux slope (higher = more flux/activation; lower = inhibition) was 0.797.

With `COc1cc(OC)cc(C(=O)NC(=S)N2CCN(c3ccc(C(F)(F)F)cc3[N+](=O)[O-])CC2)c1`, the B-score of Tl+ flux slope (higher = more flux/activation; lower = inhibition) is 6.75 (active).

For the molecule `CCOC(=O)CSc1nnc(CNc2nc(-c3ccccc3)cs2)n1C`, the B-score of Tl+ flux slope (higher = more flux/activation; lower = inhibition) was -1.31.

Consider `COC(=O)N(NC(=O)C(O)(C(C)C)C(C)C)c1ccccc1`, for which the B-score of Tl+ flux slope (higher = more flux/activation; lower = inhibition) was -1.84.

As for `CCN(CC)S(=O)(=O)c1cccc(-c2n[nH]c(=S)n2/N=C/c2ccc(C(=O)OC)cc2)c1`, the B-score of Tl+ flux slope (higher = more flux/activation; lower = inhibition) was 2.87 (active).

Consider `Cc1nc2ccccc2cc1C(=O)N/N=C/c1ccc([N+](=O)[O-])cc1`, for which the B-score of Tl+ flux slope (higher = more flux/activation; lower = inhibition) is -1.83.

As for `C/C(=N\NC(=O)CC(C)C)c1c(C(F)(F)F)[nH]n(-c2nc3ccccc3s2)c1=O`, the B-score of Tl+ flux slope (higher = more flux/activation; lower = inhibition) was -1.82.

Take `COc1ccc(/C=C/C(=O)Nc2ccc(C)cc2)cc1S(=O)(=O)N1CCOCC1`: the B-score of Tl+ flux slope (higher = more flux/activation; lower = inhibition) is 0.752.

For `CCCc1cc(-c2n[nH]c(=S)n2Cc2ccccc2)cs1`, the B-score of Tl+ flux slope (higher = more flux/activation; lower = inhibition) was 4.54 (active).

Regarding `COCCN1C2=C(COC(C)(C)C2)C(=S)NC1c1ccccc1` (centres undefined), the B-score of Tl+ flux slope (higher = more flux/activation; lower = inhibition) was -0.146.

On to `CCc1nc2sc3c(Cl)ncnc3c2c2c1CCCC2`, for which the B-score of Tl+ flux slope (higher = more flux/activation; lower = inhibition) was 1.2.

Turning to `C/C(=N/NC(=O)c1ccc(Br)o1)c1ccc(C)o1`, the B-score of Tl+ flux slope (higher = more flux/activation; lower = inhibition) is 2.02.

As for `COC(=O)c1sccc1NC(=O)CC1C(=O)NCCN1C(=O)Nc1ccc(F)cc1F` (centres undefined), the B-score of Tl+ flux slope (higher = more flux/activation; lower = inhibition) was -0.52.

As for `CCNC(=S)NNC(=O)Cc1ccccc1`, the B-score of Tl+ flux slope (higher = more flux/activation; lower = inhibition) was 0.737.

Consider `Cc1oc(C(N)=O)cc1COc1ccc(C(N)=O)cc1`, for which the B-score of Tl+ flux slope (higher = more flux/activation; lower = inhibition) was 2.17 (active).

For `CCc1nnc(NC(=O)c2cccc(S(=O)(=O)N(C)c3ccc(OC)cc3)c2)s1`, the B-score of Tl+ flux slope (higher = more flux/activation; lower = inhibition) is -0.265.

As for `CCn1c(=O)cc(OCC(=O)NCCCN2CCN(c3cccc(Cl)c3)CC2)c2ccccc21`, the B-score of Tl+ flux slope (higher = more flux/activation; lower = inhibition) was -4.58.

For `NC(=S)N/N=C/c1coc2cc(Cl)ccc2c1=O`, the B-score of Tl+ flux slope (higher = more flux/activation; lower = inhibition) was 1.23.

Consider `O=C(Nc1ccccc1)c1ccc2c(c1)OCO2`, for which the B-score of Tl+ flux slope (higher = more flux/activation; lower = inhibition) is 1.15.

As for `CC(C)CCN1NC2(CCC(C)CC2)NC1=S` (centres undefined), the B-score of Tl+ flux slope (higher = more flux/activation; lower = inhibition) was 1.32.

On to `COc1ccccc1-n1cnc2cc(C(=O)NCC3CCCO3)ccc21` (centres undefined), for which the B-score of Tl+ flux slope (higher = more flux/activation; lower = inhibition) was 0.84.

Regarding `Cn1c2ccccc2c2cc(/C=C(\NC(=O)c3ccccc3)C(=O)NCC(=O)O)ccc21`, the B-score of Tl+ flux slope (higher = more flux/activation; lower = inhibition) is 0.

For `CCn1c(Cc2cccs2)nnc1SCC(=O)c1ccc(C)cc1`, the B-score of Tl+ flux slope (higher = more flux/activation; lower = inhibition) is -1.23.

Consider `COc1ccc(OCc2cccc(C(=O)N3CCCC3)c2)cc1`, for which the B-score of Tl+ flux slope (higher = more flux/activation; lower = inhibition) was 0.115.

Take `CCNC(=S)N1CCN(C(=O)c2ccco2)CC1`: the B-score of Tl+ flux slope (higher = more flux/activation; lower = inhibition) was 0.133.

Consider `NC(=O)N1CCc2ccccc21`, for which the B-score of Tl+ flux slope (higher = more flux/activation; lower = inhibition) is 0.799.

`O=C(C1=C(O)C(=O)N(CCOCCO)C1c1ccccn1)c1cccs1` (centres undefined): the B-score of Tl+ flux slope (higher = more flux/activation; lower = inhibition) was 0.0733.

In the case of `O=C(Cn1cnc2cc([N+](=O)[O-])ccc2c1=O)NC(=O)NCc1ccccc1`, the B-score of Tl+ flux slope (higher = more flux/activation; lower = inhibition) was -0.182.

In the case of `O=C(Cc1c(F)cccc1Cl)Nc1ncc([N+](=O)[O-])s1`, the B-score of Tl+ flux slope (higher = more flux/activation; lower = inhibition) was -1.12.
